Some structures have more than one record in an assay (separate samples or runs), and their calls can disagree. Active and inactive are the calls of the source. Rule for the calls: active = hit-call score of the fitted dose curve at least 0.9, where 1 is the maximum; inactive = score below 0.9.
Tests used:
[1] = BSK_hDFCGF_SRB: Viability Assessment in the BioMAP Diversity Plus: hDFCGF Assay (AID 2283061); details: primary human foreskin fibroblasts;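 note: cells exposed to compound for 24 h before the read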
Method in brief: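 Primary human foreskin fibroblasts; 24 h post-dose; fixed 10% TCA, stained 0.1% SRB, A560 read; total protein as overt cytotoxicity measure; curves fit bidirectionally vs DMSO control.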

[2] = read-out: TIMP metallopeptidase inhibitor 1 (TIMP1), TIMP1 (gene 7076); test: BSK_hDFCGF_TIMP1: BioMAP Diversity Plus: hDFCGF Assay for TIMP metallopeptidase inhibitor 1 (TIMP1) Biomarker Activity (AID 2283062); details: primary human foreskin fibroblasts; actives raise or lower the signal
Method in brief: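 ELISA readout of TIMP-1 from human dermal foreskin fibroblast cultures 24 h post-dosing. Curves were fitted in both directions against DMSO baseline, with SRB total-protein staining in parallel cultures as a cytotoxicity check.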

[3] = read-out: Monokine induced gamma interferon (MIG), CXCL9 (gene 4283); test: BSK_hDFCGF_MIG: BioMAP Diversity Plus: hDFCGF Assay for Monokine induced gamma interferon (MIG) Biomarker Activity (AID 2283063); details: primary human foreskin fibroblasts; actives raise or lower the signal
Method in brief: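 Fibroblasts (human foreskin, primary) dosed, 24 h, MIG by ELISA; fit bidirectional vs DMSO.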

[4] = read-out: Matrix Metallopeptidase 1 (MMP1), MMP1 (gene 4312); test: BSK_hDFCGF_MMP1: BioMAP Diversity Plus: hDFCGF Assay for Matrix Metallopeptidase 1 (MMP1) Biomarker Activity (AID 2283064); details: primary human foreskin fibroblasts; actives raise or lower the signal
Method in brief: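 hDFCGF primary fibroblasts (human foreskin); chemical added; 24 h; MMP1 by ELISA; bidirectional fit vs DMSO.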

[5] = read-out: Vascular cell adhesion molecule 1 (VCAM1), VCAM1 (gene 7412); test: BSK_hDFCGF_VCAM1: BioMAP Diversity Plus: hDFCGF Assay for Vascular cell adhesion molecule 1 (VCAM1) Biomarker Activity (AID 2283065); details: primary human foreskin fibroblasts; actives raise or lower the signal;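 for AC50: VCAM-1 protein level quantified by ELISA after 24 h chemical exposure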
Method in brief: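 ELISA read-out of VCAM-1 on human skin fibroblasts, 24 h post-dose; gain or loss of signal fitted bidirectionally against DMSO baseline.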

[6] = read-out: Plasminogen activator inhibitor-1 (PAI1), SERPINE1 (gene 5054); test: BSK_hDFCGF_PAI1: BioMAP Diversity Plus: hDFCGF Assay for Plasminogen activator inhibitor-1 (PAI1) Biomarker Activity (AID 2283066); details: primary human foreskin fibroblasts; actives raise or lower the signal
Method in brief: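 Human foreskin fibroblast primary cells, 24 h chemical exposure; PAI-1 measured by ELISA. Bidirectional fitting relative to DMSO; parallel cultures stained with SRB for total protein to flag overt cytotoxicity.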

[7] = read-out: Intercellular Adhesion Molecule 1 (ICAM1), ICAM1 (gene 3383); test: BSK_KF3CT_ICAM1: BioMAP Diversity Plus: KF3CT Assay for Intercellular Adhesion Molecule 1 (ICAM1) Biomarker Activity (AID 2283067); details: primary human keratinocytes with fibroblasts; actives raise or lower the signal
Method in brief: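 ELISA readout of ICAM-1; KF3CT human skin co-culture (keratinocytes + foreskin fibroblasts), 24 h post-dose; gain/loss fit vs DMSO baseline.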

[8] = read-out: Interferon-gamma inducible Protein 10 (IP10), CXCL10 (gene 3627); test: BSK_KF3CT_IP10: BioMAP Diversity Plus: KF3CT Assay for Interferon-gamma inducible Protein 10 (IP10) Biomarker Activity (AID 2283068); details: primary human keratinocytes with fibroblasts; actives raise or lower the signal
Method in brief: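 Signal is secreted/surface IP-10 by ELISA in a human primary skin co-culture of keratinocytes and foreskin fibroblasts, taken 24 h post-dosing; DMSO served as negative control.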

[9] = BSK_KF3CT_SRB: Viability Assessment in the BioMAP Diversity Plus: KF3CT Assay (AID 2283069); details: primary human keratinocytes with fibroblasts;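 note: total protein by sulforhodamine B staining as a cytotoxicity measure; read 24 h after compound addition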
Method in brief: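 Keratinocytes co-cultured with foreskin fibroblasts (human primary); chemical added, 24 h; fix 10% TCA, stain 0.1% SRB, A560. Bidirectional fit vs DMSO.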

[10] = read-out: Interleukin-1 alpha (IL1a), IL1A (gene 3552); test: BSK_KF3CT_IL1a: BioMAP Diversity Plus: KF3CT Assay for Interleukin-1 alpha (IL1a) Biomarker Activity (AID 2283070); details: primary human keratinocytes with fibroblasts; actives raise or lower the signal
Method in brief: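 Chemicals were dosed onto co-cultured human keratinocytes and foreskin fibroblasts, IL-1a was quantified by ELISA at 24 h, and activity was fitted in both directions relative to DMSO controls.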

[11] = read-out: TIMP metallopeptidase inhibitor 2 (TIMP2), TIMP2 (gene 7077); test: BSK_KF3CT_TIMP2: BioMAP Diversity Plus: KF3CT Assay for TIMP metallopeptidase inhibitor 2 (TIMP2) Biomarker Activity (AID 2283071); details: primary human keratinocytes with fibroblasts; actives raise or lower the signal
Method in brief: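 Co-culture of human primary keratinocytes and foreskin fibroblasts, measured 24 h after chemical dosing. TIMP-2 quantified by ELISA and fitted in both directions relative to DMSO. Cytotoxicity checked in parallel cultures by SRB total-protein staining.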

[12] = read-out: Transforming growth factor beta 1 (TGFb1), TGFB1 (gene 7040); test: BSK_KF3CT_TGFb1: BioMAP Diversity Plus: KF3CT Assay for Transforming growth factor beta 1 (TGFb1) Biomarker Activity (AID 2283072); details: primary human keratinocytes with fibroblasts; actives raise or lower the signal
Method in brief: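 Human keratinocyte/foreskin fibroblast co-culture; TGF-b1 measured by ELISA 24 h after dosing, fitted bidirectionally versus DMSO. Cytotoxicity checked in parallel cultures by total protein (SRB staining, 560 nm).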

[13] = read-out: Matrix Metallopeptidase 9 (MMP9), MMP9 (gene 4318); test: BSK_KF3CT_MMP9: BioMAP Diversity Plus: KF3CT Assay for Matrix Metallopeptidase 9 (MMP9) Biomarker Activity (AID 2283074); details: primary human keratinocytes with fibroblasts; actives raise or lower the signal;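 for AC50: MMP9 protein level quantified by ELISA in the co-culture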
Method in brief: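 Human keratinocyte/foreskin fibroblast co-culture; compound added; 24 h; MMP-9 by ELISA; bidirectional fit vs DMSO baseline.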

[14] = read-out: urokinase plasminogen activator (uPA), PLAU (gene 5328); test: BSK_KF3CT_uPA: BioMAP Diversity Plus: KF3CT Assay for urokinase plasminogen activator (uPA) Biomarker Activity (AID 2283075); details: primary human keratinocytes with fibroblasts; actives raise or lower the signal
Method in brief: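 ELISA readout of uPA, analyzed for signal gain or loss relative to DMSO, from a human primary keratinocyte–foreskin fibroblast co-culture measured 24 h after chemical treatment.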

CD40, CD40 (gene 958) = test: BSK_LPS_CD40: BioMAP Diversity Plus: LPS Assay for CD40 Biomarker Activity (AID 2283076); details: primary human HUVEC with PBMC; actives raise or lower the signal
Method in brief: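 ELISA readout of CD40 in HUVEC/PBMC co-culture (BSK_LPS system), 24 h post-dosing; bidirectional curve fit, DMSO baseline; parallel SRB total-protein staining for cytotoxicity.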

[15] = read-out: E-selectin (Homo sapiens) (UniProt P16581); test: BSK_LPS_Eselectin: BioMAP Diversity Plus: LPS Assay for Eselectin Biomarker Activity (AID 2283077); details: primary human HUVEC with PBMC; actives raise or lower the signal
Method in brief: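 ELISA readout of E-selectin, 24 h post-dose, HUVEC + PBMC co-culture (LPS system). Gain or loss of signal vs DMSO baseline, bidirectional fit.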

[16] = read-out: Interleukin-8 (IL8), CXCL8 (gene 3576); test: BSK_LPS_IL8: BioMAP Diversity Plus: LPS Assay for Interleukin-8 (IL8) Biomarker Activity (AID 2283078); details: primary human HUVEC with PBMC; actives raise or lower the signal
Method in brief: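 HUVEC + PBMC co-culture, LPS-activated; test chemicals dosed, IL-8 read by ELISA at 24 h. Bidirectional curve fit vs DMSO baseline (gain or loss of signal).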

[17] = BSK_LPS_SRB: Viability Assessment in the BioMAP Diversity Plus: LPS Assay (AID 2283079); details: primary human HUVEC with PBMC;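 note: total protein by sulforhodamine B absorbance as a cytotoxicity measure; measured one day after compound addition; fitted in both directions against DMSO so loss or gain of signal counts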
Method in brief: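 HUVEC + PBMC co-culture, LPS-stimulated; compound 24 h. 10% TCA fix, 0.1% SRB stain, A560. Bidirectional fit vs DMSO.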

[18] = read-out: C-C motif chemokine 2 (Homo sapiens) (UniProt P13500); test: BSK_KF3CT_MCP1: BioMAP Diversity Plus: KF3CT Assay for Monocyte Chemoattractant Protein 1 (MCP1/CCL2) Biomarker Activity (AID 2283073); details: primary human keratinocytes with fibroblasts; actives raise or lower the signal
Method in brief: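 KF3CT skin co-culture (keratinocytes/foreskin fibroblasts), 24 h post-dose; MCP-1 by ELISA; gain/loss of signal fit bidirectionally vs DMSO baseline.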

Measured: AC50

Sequence of E-selectin (Homo sapiens) (P16581 whole entry, looked up): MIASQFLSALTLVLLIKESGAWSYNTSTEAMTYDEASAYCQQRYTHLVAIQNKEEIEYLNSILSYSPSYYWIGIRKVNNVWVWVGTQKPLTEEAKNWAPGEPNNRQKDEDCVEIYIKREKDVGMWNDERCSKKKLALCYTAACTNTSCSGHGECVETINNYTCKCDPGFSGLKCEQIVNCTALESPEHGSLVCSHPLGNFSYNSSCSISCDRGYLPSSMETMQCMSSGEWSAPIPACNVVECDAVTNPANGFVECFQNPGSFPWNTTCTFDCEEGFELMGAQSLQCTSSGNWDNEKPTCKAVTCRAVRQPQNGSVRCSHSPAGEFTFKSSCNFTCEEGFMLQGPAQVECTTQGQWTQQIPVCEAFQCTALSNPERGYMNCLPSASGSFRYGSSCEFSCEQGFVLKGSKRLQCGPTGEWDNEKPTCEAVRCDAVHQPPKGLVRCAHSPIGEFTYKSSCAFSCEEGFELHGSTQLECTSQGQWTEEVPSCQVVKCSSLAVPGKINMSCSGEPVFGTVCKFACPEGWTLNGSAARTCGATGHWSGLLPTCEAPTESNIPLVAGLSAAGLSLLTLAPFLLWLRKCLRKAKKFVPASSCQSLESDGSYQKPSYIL

CC(C=O)Cc1ccc(C(C)(C)C)cc1 (configuration not stated)
active: [1] 35.5 µM | [2] 31.9 µM | [6] 27.4 µM | [11] 32.4 µM | [13] 36.7 µM | [14] 31 µM | CD40, CD40 (gene 958) 27.2 µM | [15] 31.4 µM | [17] 32.6 µM
inactive: [3] | [4] | [5] | [7] | [8] | [9] | [10] | [12] | [16]

CCCCOC(=O)CCCCCCCC(=O)OCCCC
not listed: [18]
inactive: all other assays above

CN(C)C(=S)SC(=S)N(C)C
active: [2] 37.8 µM | [3] 34.4 µM | [4] 36.2 µM | [5] 31.2 µM | [6] 19.9 µM | [7] 27.3 µM
not listed: [18]
inactive: all other assays above

CCOC(=O)C(C#N)=C(c1ccccc1)c1ccccc1
inactive: [1] | [2] | [3] | [4] | [5] | [6] | [7] | [8] | [9] | [10] | [11] | [18] | [13] | [14] | CD40, CD40 (gene 958) | [15] | [16] | [17]
active: [5] 14.6 µM

C=C(C)C(=O)OCCOCCOCCOC(=O)C(=C)C
active: [6] 0.0518 µM | [10] 0.041 µM | [14] 3.97 µM
not listed: [18]
inactive: all other assays above

Oc1c(Cl)cc(Cl)c(Cl)c1Cc1c(O)c(Cl)cc(Cl)c1Cl
active: [1] 5.15 µM | [2] 1.94 µM | [3] 3.45 µM | [4] 3.28 µM | [5] 2.22 µM | [6] 0.338 µM | [7] 3.14 µM | [8] 2.4 µM | [9] 5.15 µM | [10] 1.83 µM | [11] 1.79 µM | [12] 2.81 µM | [18] 5.44 µM | [13] 0.74 µM | [14] 2.99 µM | CD40, CD40 (gene 958) 6.43 µM | [15] 22.8 µM | [16] 15.3 µM | [17] 14.1 µM

C=C(C)C(=O)OCCOCCOCCOCCOC(=O)C(=C)C
not listed: [18]
inactive: all other assays above

O=C(Nc1ccc2c(O)c(N=Nc3ccc(N=Nc4ccc(S(=O)(=O)O)cc4)cc3)c(S(=O)(=O)O)cc2c1)c1ccccc1
inactive: [2] | [3] | [4] | [5] | [6] | [7] | [8] | [9] | [10] | [11] | [13] | [14] | CD40, CD40 (gene 958) | [15] | [16] | [17]
active: [1] 35.3 µM | [3] 23.6 µM | [5] 15.1 µM

O=C1OC2(c3ccccc31)c1ccc(O)c(Br)c1Oc1c2ccc(O)c1Br
active: [5] 7.49 µM | [10] 20 µM | [11] 20 µM | [12] 4.66 µM | CD40, CD40 (gene 958) 20 µM | [15] 24.5 µM
not listed: [18]
inactive: all other assays above

CCCCCCCCCCCCCCCC(=O)OC/C=C(C)/C=C/C=C(C)/C=C/C1=C(C)CCCC1(C)C
active: [2] 0.846 µM | [6] 3.97 µM | [12] 0.0644 µM | [13] 0.125 µM
inactive: all other assays above

CN(c1nccc(=O)[nH]1)C1CCN(c2nc3ccccc3n2Cc2ccc(F)cc2)CC1
not listed: [18]
inactive: all other assays above

Source: PubChem BioAssay (EPA / NIEHS)
